# Among all 48,000 compounds or so, about 13,000 (27%) showed an effect of 50% or more. This is one part of the list.
# Test system: Wolbachia pipientis
# Assay: Anti-Wolbachia Cell-Based Screen
# Assay type: functional
# Design: scale not given: in the data most compounds retested in dose-response had high values
# Details: 5 µM
row,SMILES,Percent Effect [%]
1,Cc1[nH]ccc1C(=O)N1CCCC(c2nccn2Cc2cscn2)C1 (stereo not drawn),-11.42
2,CCn1nccc1C(=O)NC(Cn1cccn1)C(C)(C)C (stereo not drawn),98.31
3,O=C(c1ccccn1)N1C[C@@H]2CC[C@H](C1)N(C(=O)CCC(F)(F)F)C2,-20.57
4,O=C(CCCc1ccccn1)NCC(O)c1ccccc1Cl (stereo not drawn),8.067
5,Cc1cc(NC(=O)NCC(CC(C)C)N2CCOCC2)n(C)n1 (stereo not drawn),103.9
6,O=C(O)c1cc(-c2ccc3c(c2)OCO3)cc(S(=O)(=O)NC2CC2)c1,1.562
7,CC(C)OCCC1CCCCN1S(=O)(=O)c1cnn(C)c1 (stereo not drawn),-6.246
8,CNC(=O)[C@H]1C[C@H]2OCC[C@H]2N(Cc2ccc(F)cc2)C1.O=C(O)C(F)(F)F,-9.122
9,Cc1nccn1CCC1CCCCN1Cc1cccc(CCN)c1 (stereo not drawn),-7.51
10,O=C(c1cccs1)N1CCCn2cnc(COCC3CC3)c2C1,6.591
11,CC(C)(C)NC(=O)[C@@H]1CNC[C@]12Cc1ccccc1C(=O)N2,114.2
12,CCNS(=O)(=O)c1ccc(C)c(C(=O)N(CCC#N)Cc2ccco2)c1,-4.86
13,Cc1nn(-c2ccccc2)cc1C(=O)N1CCCC1c1cnn(C)c1 (stereo not drawn),105.2
14,CS(=O)(=O)NC1CCN(CCOCc2ccccc2)CC1,0.008163
15,CC(C)c1csc(C2CCCN(C(=O)c3ccc[nH]3)C2)n1 (stereo not drawn),7.741
16,NC(=O)C1CCN(Cc2cc3c(cc2Br)OCCO3)C1 (stereo not drawn),0.4913
17,CCn1cnnc1CN(C)C(=O)C1CCC(=O)N(CC2CCCCC2)C1 (stereo not drawn),6.192
18,Cc1ccccc1CS(=O)(=O)CC(=O)N(C)Cc1cccc(F)c1,-33.07
19,CCn1nc(C)c(CNC(=O)NCC(C)(O)c2ccccc2)c1C (stereo not drawn),3.084
20,O=C(Nc1ccc(F)cc1)C1CCc2ccccc2N1 (stereo not drawn),3.241
21,Cc1nc2c(c(=O)n1C)CN(C(=O)C1CCCN(CC(N)=O)C1)C2 (stereo not drawn),-6.994
22,Cn1cccc1C(=O)N1CCc2ccc(=O)n(C)c2CC1,85.33
23,CCc1ncc(C(=O)N(C)C2Cc3ccccc3C2)cn1,0.7414
24,O=C1CO[C@H]2CN(Cc3c[nH]c4ccccc34)C[C@H]2N1,5.983
25,O=C1OCCN1CC(=O)N1C[C@H]2CC[C@@H]1CN(C(=O)c1ccccn1)C2,-8.504

row,SMILES,Percent Effect [%]
1,CCn1c(CN(C)C)nnc1C1CCN(Cc2ccc(C)s2)CC1,-25.38
2,CCc1cnc2c(c1NCc1ccncc1)c(=O)n(C)c(=O)n2C,-11.7
3,O=C1NCC2(CCCN(Cc3ccc(Cl)s3)C2)Oc2ccccc21 (stereo not drawn),7.994
4,CC(NCc1nnc2n1CCCC2)c1nc(Cc2ccccc2)no1 (stereo not drawn),8.593
5,Cn1cc(CN2CC[C@H]3OCC[C@@H](C(=O)N4CCCCO4)[C@@H]3C2)cn1,16.39
6,CC1CN(C(=O)Nc2ccc(Cl)c(C(=O)NC3CC3)c2)CC(C)(C)O1 (stereo not drawn),-20.36
7,CC(C)(C)C(=O)N1CC[C@H]2NC(=O)N(c3ccc(F)cc3)C(=O)[C@H]21,-4.362
8,Cc1ccccc1C(=O)N1CCOC(c2ncc(CN(C)C)[nH]2)C1 (stereo not drawn),53.49
9,O=C1NC[C@@]2(C(=O)O)CN(Cc3ccc(Oc4ccccc4)cc3)C[C@@H]12,22.58
10,Cc1cc(C2CCCN(CCCS(=O)(=O)c3ccccc3)C2)n[nH]1 (stereo not drawn),-3.796
11,O=C(O)C(F)(F)F.O=C1CCC2(CCN(c3ncc(F)cn3)CC2)N1Cc1ccncc1,-48.93
12,Cc1oc(-c2ccsc2)nc1CNCCn1cccn1,-19.09
13,CC(C)c1nn(C)c(N(C)C)c1CNCC(O)c1ccccc1 (stereo not drawn),92.25
14,CCN(Cc1cc(-c2ccccn2)no1)C1CCS(=O)(=O)C1 (stereo not drawn),-17.52
15,CC(O)CN1CCN(Cc2coc(-c3ccccc3)n2)CC1 (stereo not drawn),-18.93
16,Cc1nc(C2CCCNC2)cc(N(C)CCc2ccccc2)n1 (stereo not drawn),1.735
17,CC(=O)NCC1CCN(C(=O)c2csc(-c3ccc(C)cc3C)n2)CC1,-1.979
18,CC(=O)N1CCOC2(CCN(C(=O)C3CC3)CC2)C1,104.2
19,CC(=O)N1CCOC(c2cncc(CCC(N)=O)n2)C1 (stereo not drawn),132.1
20,COC(=O)c1oc(CNC(C)(C)CO)cc1C,5.82
21,Cc1sc2nc(SC(C)c3nc(C(C)C)no3)nc(N)c2c1C (stereo not drawn),10.39
22,Cc1nc(-c2ccc(S(=O)(=O)N3CCC=C(F)C3)cc2)co1,3.194
23,Cc1ncccc1CNCC1CCCN1c1cccnn1 (stereo not drawn),86.13
24,Cc1nnc2n1CCN(CC(=O)Nc1cc(C(C)C)no1)C2,1.962
25,CCOC(=O)[C@]12CCCN(Cc3nccs3)C[C@H]1CN(CCOC)C2.O=C(O)C(F)(F)F.O=C(O)C(F)(F)F,-1.05

row,SMILES,Percent Effect [%]
1,O=C(C1CCC1)N1CCC(=O)N(C2CC2)Cc2cc(F)ccc21,89.78
2,COCC(=O)N1CCCC1c1cccc(C)c1C (stereo not drawn),4.955
3,COCCN1CCC2(CCCN(C(=O)c3cnoc3C)C2)C1=O (stereo not drawn),5.935
4,COc1cc(Cl)c(C)cc1-n1nnc(C(=O)O)c1-c1ccncc1,-11.88
5,Cn1cccc1C(=O)N1C[C@@H]2C[C@@H](c3nc(C4CC4)cs3)O[C@@H]2C1.O=C(O)C(F)(F)F,215.5
6,CC(=O)Nc1ccc(CC(=O)N2CC(S(=O)(=O)C3CCCCC3)C2)cc1,1.653
7,NCc1ccnc(Oc2ccccc2)c1,91.83
8,c1ccc2c(c1)OCCCC2NCc1nnc2n1CCCCC2 (stereo not drawn),-26
9,O=C(O)C(F)(F)F.c1coc(CN2CC[C@H]3O[C@@H](COCC4CC4)CC[C@H]32)c1,103.1
10,N#CC(NC(=O)c1cccc2c1OCCO2)c1ccc(F)cc1F (stereo not drawn),-4.984
11,Cc1cncnc1C1CCN(CC2CC2)CC1,99.03
12,Cc1cc(Br)cnc1NCCN1CCC(N(C)C)CC1,23.33
13,COC(=O)C(C)(C)NC(=O)C1CC(=O)N(C2CCCC2)C1 (stereo not drawn),4.73
14,COc1ccccc1C(=O)N1CC(Cc2nccc3ccn(C)c23)C1,-2.36
15,Cc1cnn(CC2CN(Cc3cccnc3)CCO2)c1 (stereo not drawn),94.04
16,Cc1cc(S(=O)(=O)N2CC[C@@H](O)C2)c(Cl)cc1F,1.456
17,O=C(COc1ccc2c(c1)CCC2)N1CCOCC1c1ncon1 (stereo not drawn),-4.669
18,Cc1ncsc1-c1ccn(CC(=O)Nc2cnn(C)n2)n1,-5.489
19,O=C(CNC(=O)c1ccccc1Cl)Nc1nccs1,1.164
20,O=C(NCCN1CCNC1=O)c1cc(-c2ccc(O)cc2)n[nH]1,6.287
21,Cc1noc(C)c1C(=O)N1CCSc2ccc(Cl)cc21,93.15
22,CN1CC(c2ccccc2)CC2(CCN(C(=O)c3cccnn3)CC2)C1 (stereo not drawn),0.4144
23,Cc1c(C(=O)NCCC(=O)N2CCCC2)cccc1-c1ccccn1,102.1
24,CCOc1ccc(C#N)cc1NC(=O)N1CCOC(C(N)=O)C1 (stereo not drawn),8.32
25,Cc1ncc(CN2CCC(n3cc(-c4ccc(F)cc4)nn3)CC2)cn1,6.515

row,SMILES,Percent Effect [%]
1,CN(C)C(=O)COC[C@]12COC[C@H]1CN(Cc1ccco1)C2.O=C(O)C(F)(F)F,94.75
2,COc1ccc(F)c(NCc2cnn(C3CCS(=O)(=O)C3)c2)c1 (stereo not drawn),7.936
3,CNC(=O)N1C[C@H]2CC[C@@]3(N=C(c4ccccc4)NC3=O)[C@H]2C1,-7.438
4,CN1CCO[C@@H]2CN(S(=O)(=O)c3cccs3)CC[C@@H]2C1.O=C(O)C(F)(F)F,99.53
5,CC(C)NC(=O)N(C)C(c1cccc(F)c1)c1ccccn1 (stereo not drawn),108.7
6,COc1ccc(CNCC2CCN(CCO)CC2)cc1F,-13.55
7,CC(C)Nc1nc(O)cc(C2CC(=O)N(C3CCCCC3)C2)n1 (stereo not drawn),137.6
8,CCN(C)C(=O)c1ccnn1-c1ccc2ccccn12,-2.565
9,CCc1noc(C(C)N2CCC(NS(=O)(=O)c3cccs3)CC2)n1 (stereo not drawn),-6.324
10,CC(C)N1CCC(Cc2cncc(-c3ccccc3C(=O)O)n2)C1 (stereo not drawn),128.5
11,O=C1NCC(C(=O)N(Cc2cccc(Br)c2)C2CC2)N1 (stereo not drawn),3.322
12,O=C(NCCO)Nc1c(F)cc(F)cc1-c1ccccc1,122.6
13,CC(=O)OCC1CCCCN1C(=O)c1ccc(Cn2ccnc2)o1 (stereo not drawn),0.6554
14,Cc1cccc(=O)n1CCCNc1nc(N(C)C)nc2c1CCNCC2,-26.54
15,Cc1ncccc1C(=O)NCc1ccccc1CN(C)Cc1ccco1,15.52
16,CN(Cc1ccccc1)CC1CC2(CO1)CN(c1nncs1)C2 (stereo not drawn),4.017
17,CC(NC(=O)CCCc1ccc(Cl)cc1)c1nnn[nH]1 (stereo not drawn),-9.693
18,Cc1ccc(C(=O)N2CCN(Cc3ccsc3)CC2)n1C,-3.003
19,COCCN(Cc1ccoc1)C(=O)c1ccccc1Cl,-4.504
20,Cc1cc(C)n(C2CCCN(C(=O)CN(C)c3cnccn3)C2)n1 (stereo not drawn),-4.644
21,O=C1CN(C(=O)C2CCCCC2)CC(O)CN1Cc1ccco1 (stereo not drawn),88.46
22,CCOc1ccccc1-n1c(CNC)n[nH]c1=O,-1.505
23,Cc1ccc(C(=O)N2CCN3C[C@H](Oc4cccc(F)c4)C[C@H]3C2)cn1.O=C(O)C(F)(F)F.O=C(O)C(F)(F)F,3.581

# — ChEMBL document CHEMBL3988442, “University of Dundee, Small-Polar-MMV Screening Library” (2021)
